According to paper PMC7862700, “An all-to-all approach to the identification of sequence-specific readers for epigenetic DNA modifications on cytosine”:

Assays:
Assay in all cases: DAPPL (digital affinity profiling via proximity ligation, sequencing); 10 mM Tris-HCl pH 7.5, 50 mM NaCl, 1 mM DTT, 4% glycerol, room temperature, 30 min; GST-TFs on glutathione beads, 16-mer random dsDNA library, 0.1% formaldehyde crosslink after washing; high values mean tight binding
Conditions in all cases: protein: recombinant; tags: N-terminal GST; dsDNA, one strand shown
FLI1 = molecular target: T1, FLI1 (Homo sapiens, UniProt Q01543 1-452)
T1 sequence: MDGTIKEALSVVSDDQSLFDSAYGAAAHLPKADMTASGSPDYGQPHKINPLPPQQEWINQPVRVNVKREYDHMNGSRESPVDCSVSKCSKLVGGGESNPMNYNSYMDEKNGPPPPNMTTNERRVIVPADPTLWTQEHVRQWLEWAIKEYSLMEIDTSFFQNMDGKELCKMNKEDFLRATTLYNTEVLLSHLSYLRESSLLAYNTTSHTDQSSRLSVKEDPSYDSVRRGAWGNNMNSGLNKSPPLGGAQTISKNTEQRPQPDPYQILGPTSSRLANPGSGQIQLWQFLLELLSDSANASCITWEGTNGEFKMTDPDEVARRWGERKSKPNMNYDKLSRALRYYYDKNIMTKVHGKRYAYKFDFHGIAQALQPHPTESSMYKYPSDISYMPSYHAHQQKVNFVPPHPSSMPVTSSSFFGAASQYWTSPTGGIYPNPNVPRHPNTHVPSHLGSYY
How it was run: (§1)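 Human transcription factors carrying a GST fusion were produced in yeast, bound to glutathione beads, tagged with DNA barcodes and pooled together with a tag-only sample. Each pool was held with 200 nmole of a random double-stranded 16-mer DNA library in Tris/NaCl/DTT/glycerol buffer for 30 min at room temperature, then washed, crosslinked in 0.1% formaldehyde, proximity-ligated with BsaI/T4 ligase (1 h, 37 °C), PCR-amplified and sequenced on an Illumina NextSeq500. Binding signal is the read frequency of each hexamer for a given factor divided by its frequency in the tag-only sample.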

ELK1 = molecular target: T2, ELK1 (Homo sapiens, UniProt P19419 1-428)
T2 sequence: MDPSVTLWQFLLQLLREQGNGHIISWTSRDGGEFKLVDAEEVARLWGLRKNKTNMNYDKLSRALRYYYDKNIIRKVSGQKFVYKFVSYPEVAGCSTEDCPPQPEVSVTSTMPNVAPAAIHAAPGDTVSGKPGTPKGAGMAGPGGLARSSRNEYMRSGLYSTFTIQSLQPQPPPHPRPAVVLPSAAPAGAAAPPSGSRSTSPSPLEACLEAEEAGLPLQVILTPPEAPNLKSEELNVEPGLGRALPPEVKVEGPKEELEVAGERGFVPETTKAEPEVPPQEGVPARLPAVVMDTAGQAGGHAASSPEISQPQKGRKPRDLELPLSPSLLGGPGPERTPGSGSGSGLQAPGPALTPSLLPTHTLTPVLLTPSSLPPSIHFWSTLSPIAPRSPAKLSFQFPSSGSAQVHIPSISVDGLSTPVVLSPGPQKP
How it was run: as §1

GABPA = molecular target: T3, GABPA (Homo sapiens, UniProt Q06546 1-454)
T3 sequence: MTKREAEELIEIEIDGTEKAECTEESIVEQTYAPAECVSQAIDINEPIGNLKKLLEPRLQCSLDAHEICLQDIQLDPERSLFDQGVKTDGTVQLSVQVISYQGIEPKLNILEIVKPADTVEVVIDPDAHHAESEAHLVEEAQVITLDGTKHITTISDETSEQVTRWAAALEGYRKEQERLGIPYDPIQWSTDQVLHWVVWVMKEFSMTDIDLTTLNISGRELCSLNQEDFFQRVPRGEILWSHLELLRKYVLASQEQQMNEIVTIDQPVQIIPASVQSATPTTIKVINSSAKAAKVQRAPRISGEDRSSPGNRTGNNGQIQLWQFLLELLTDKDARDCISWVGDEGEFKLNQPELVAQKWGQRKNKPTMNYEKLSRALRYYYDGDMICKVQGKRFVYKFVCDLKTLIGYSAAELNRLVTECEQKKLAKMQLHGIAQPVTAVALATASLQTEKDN
How it was run: as §1

ERG = molecular target: T4, ERG (Homo sapiens, UniProt P11308 1-479)
T4 sequence: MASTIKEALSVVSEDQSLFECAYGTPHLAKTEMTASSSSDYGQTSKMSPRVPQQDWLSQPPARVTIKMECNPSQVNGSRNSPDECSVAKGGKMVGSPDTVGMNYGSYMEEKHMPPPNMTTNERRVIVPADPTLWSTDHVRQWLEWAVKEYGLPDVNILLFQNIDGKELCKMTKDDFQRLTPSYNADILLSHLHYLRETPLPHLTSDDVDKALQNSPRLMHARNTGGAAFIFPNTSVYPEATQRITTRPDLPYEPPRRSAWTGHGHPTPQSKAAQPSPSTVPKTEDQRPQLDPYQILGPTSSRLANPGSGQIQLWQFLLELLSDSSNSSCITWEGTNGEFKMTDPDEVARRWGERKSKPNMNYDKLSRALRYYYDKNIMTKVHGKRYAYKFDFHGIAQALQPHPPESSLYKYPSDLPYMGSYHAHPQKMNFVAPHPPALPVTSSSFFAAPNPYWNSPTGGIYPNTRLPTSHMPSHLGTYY
How it was run: as §1

ELF1 = ELF1 (Homo sapiens, UniProt P32519 1-619)
ELF1, sequence (P32519 whole entry): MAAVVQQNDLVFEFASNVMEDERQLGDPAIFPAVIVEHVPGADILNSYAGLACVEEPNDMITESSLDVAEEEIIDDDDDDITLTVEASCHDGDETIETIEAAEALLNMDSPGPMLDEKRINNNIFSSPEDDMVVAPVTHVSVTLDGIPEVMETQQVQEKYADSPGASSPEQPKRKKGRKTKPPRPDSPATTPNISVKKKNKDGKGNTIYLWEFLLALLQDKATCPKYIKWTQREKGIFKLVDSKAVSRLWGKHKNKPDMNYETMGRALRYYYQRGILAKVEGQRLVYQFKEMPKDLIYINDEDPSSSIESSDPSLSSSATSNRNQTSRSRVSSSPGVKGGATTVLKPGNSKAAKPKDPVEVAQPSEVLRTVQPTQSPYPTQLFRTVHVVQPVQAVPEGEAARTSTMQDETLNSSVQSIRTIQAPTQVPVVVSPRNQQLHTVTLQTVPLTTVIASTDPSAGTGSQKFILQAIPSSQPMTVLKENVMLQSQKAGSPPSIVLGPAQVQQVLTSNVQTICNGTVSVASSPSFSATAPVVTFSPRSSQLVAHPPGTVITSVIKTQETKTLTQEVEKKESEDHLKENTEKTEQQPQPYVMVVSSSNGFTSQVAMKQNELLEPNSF
How it was run: as §1

EHF = molecular target: T5, EHF (Homo sapiens, UniProt Q9NZC4 1-300)
T5 sequence: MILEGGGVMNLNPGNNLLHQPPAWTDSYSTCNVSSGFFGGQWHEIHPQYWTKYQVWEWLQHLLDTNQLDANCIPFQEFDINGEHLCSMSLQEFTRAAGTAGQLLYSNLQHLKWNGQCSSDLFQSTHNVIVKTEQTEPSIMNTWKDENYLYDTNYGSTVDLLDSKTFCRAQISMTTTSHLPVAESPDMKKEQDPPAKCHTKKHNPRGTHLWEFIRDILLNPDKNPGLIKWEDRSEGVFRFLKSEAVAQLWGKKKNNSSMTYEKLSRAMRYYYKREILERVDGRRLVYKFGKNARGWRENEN
How it was run: as §1

SPI1 = SPI1 (Homo sapiens, UniProt P17947 1-270)
How it was run: as §1

SPIB = SPIB (Homo sapiens, UniProt Q01892 1-262)
SPIB, sequence (Q01892 whole entry): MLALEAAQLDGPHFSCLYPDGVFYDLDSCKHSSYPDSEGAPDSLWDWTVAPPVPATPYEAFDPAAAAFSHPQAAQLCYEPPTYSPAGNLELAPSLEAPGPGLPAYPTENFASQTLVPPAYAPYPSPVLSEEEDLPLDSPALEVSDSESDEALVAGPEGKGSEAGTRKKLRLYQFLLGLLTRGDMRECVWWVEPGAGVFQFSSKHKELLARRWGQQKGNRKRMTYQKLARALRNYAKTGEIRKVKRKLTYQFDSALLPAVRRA
How it was run: as §1

ELK3 = molecular target: T6, ELK3 (Homo sapiens, UniProt P41970 1-407)
T6 sequence: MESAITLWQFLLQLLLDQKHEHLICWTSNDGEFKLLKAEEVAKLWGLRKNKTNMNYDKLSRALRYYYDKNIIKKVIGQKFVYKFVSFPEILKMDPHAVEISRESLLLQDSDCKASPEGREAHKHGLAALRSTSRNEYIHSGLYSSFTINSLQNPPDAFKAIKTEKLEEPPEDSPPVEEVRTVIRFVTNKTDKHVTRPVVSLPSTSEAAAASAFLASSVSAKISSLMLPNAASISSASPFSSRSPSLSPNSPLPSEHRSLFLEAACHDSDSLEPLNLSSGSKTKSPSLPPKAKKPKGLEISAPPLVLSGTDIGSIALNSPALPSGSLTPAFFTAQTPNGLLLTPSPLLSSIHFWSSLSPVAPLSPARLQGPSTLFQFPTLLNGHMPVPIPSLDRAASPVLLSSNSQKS
How it was run: as §1

| Sequence | binding signal (FLI1) | binding signal (ELK1) | binding signal (GABPA) | binding signal (ERG) | binding signal (ELF1) | binding signal (EHF) | binding signal (SPI1) | binding signal (SPIB) | binding signal (ELK3) |
| --- | --- | --- | --- | --- | --- | --- | --- | --- | --- |
| CCCGAT | 1.29 fold enrichment (6-mer frequency, TF over GST control) | 1.17 fold enrichment (6-mer frequency, TF over GST control) | 1.1 fold enrichment (6-mer frequency, TF over GST control) | 1.14 fold enrichment (6-mer frequency, TF over GST control) | 1.16 fold enrichment (6-mer frequency, TF over GST control) | 1.22 fold enrichment (6-mer frequency, TF over GST control) | 1.16 fold enrichment (6-mer frequency, TF over GST control) | 1.26 fold enrichment (6-mer frequency, TF over GST control) | 1.06 fold enrichment (6-mer frequency, TF over GST control) |
| TAATAC | 1.11 fold enrichment (6-mer frequency, TF over GST control) | 1.07 fold enrichment (6-mer frequency, TF over GST control) | 1.04 fold enrichment (6-mer frequency, TF over GST control) | 1.09 fold enrichment (6-mer frequency, TF over GST control) | 1.13 fold enrichment (6-mer frequency, TF over GST control) | 1.13 fold enrichment (6-mer frequency, TF over GST control) | 1.05 fold enrichment (6-mer frequency, TF over GST control) | 1.06 fold enrichment (6-mer frequency, TF over GST control) | 1.04 fold enrichment (6-mer frequency, TF over GST control) |
| CCGCAT | 1.61 fold enrichment (6-mer frequency, TF over GST control) | 1.59 fold enrichment (6-mer frequency, TF over GST control) | 1.54 fold enrichment (6-mer frequency, TF over GST control) | 1.52 fold enrichment (6-mer frequency, TF over GST control) | 1.58 fold enrichment (6-mer frequency, TF over GST control) | 1.61 fold enrichment (6-mer frequency, TF over GST control) | 1.99 fold enrichment (6-mer frequency, TF over GST control) | 1.55 fold enrichment (6-mer frequency, TF over GST control) | 1.6 fold enrichment (6-mer frequency, TF over GST control) |
| ATCATC | 1.17 fold enrichment (6-mer frequency, TF over GST control) | 1.2 fold enrichment (6-mer frequency, TF over GST control) | 1.19 fold enrichment (6-mer frequency, TF over GST control) | 1.17 fold enrichment (6-mer frequency, TF over GST control) | 1.25 fold enrichment (6-mer frequency, TF over GST control) | 1.25 fold enrichment (6-mer frequency, TF over GST control) | 1.14 fold enrichment (6-mer frequency, TF over GST control) | 1.19 fold enrichment (6-mer frequency, TF over GST control) | 1.08 fold enrichment (6-mer frequency, TF over GST control) |
| TCCTTC | 2.2 fold enrichment (6-mer frequency, TF over GST control) | 2 fold enrichment (6-mer frequency, TF over GST control) | 2.01 fold enrichment (6-mer frequency, TF over GST control) | 2.44 fold enrichment (6-mer frequency, TF over GST control) | 2.05 fold enrichment (6-mer frequency, TF over GST control) | 2 fold enrichment (6-mer frequency, TF over GST control) | 2.15 fold enrichment (6-mer frequency, TF over GST control) | 2.16 fold enrichment (6-mer frequency, TF over GST control) | 2.3 fold enrichment (6-mer frequency, TF over GST control) |
| TTGATG | 1.45 fold enrichment (6-mer frequency, TF over GST control) | 1.82 fold enrichment (6-mer frequency, TF over GST control) | 1.72 fold enrichment (6-mer frequency, TF over GST control) | 1.61 fold enrichment (6-mer frequency, TF over GST control) | 1.64 fold enrichment (6-mer frequency, TF over GST control) | 1.65 fold enrichment (6-mer frequency, TF over GST control) | 1.51 fold enrichment (6-mer frequency, TF over GST control) | 1.62 fold enrichment (6-mer frequency, TF over GST control) | 1.52 fold enrichment (6-mer frequency, TF over GST control) |
| AAAAAG | 1.18 fold enrichment (6-mer frequency, TF over GST control) | 1.18 fold enrichment (6-mer frequency, TF over GST control) | 1.25 fold enrichment (6-mer frequency, TF over GST control) | 1.19 fold enrichment (6-mer frequency, TF over GST control) | 1.13 fold enrichment (6-mer frequency, TF over GST control) | 1.22 fold enrichment (6-mer frequency, TF over GST control) | 1.72 fold enrichment (6-mer frequency, TF over GST control) | 1.29 fold enrichment (6-mer frequency, TF over GST control) | 1.2 fold enrichment (6-mer frequency, TF over GST control) |
